34 molecules from PubChem BioAssay (EPA / NIEHS) can be followed below.

Records with an inconclusive call do not appear. Calls of active or inactive are those of the source. Rule for the calls: active = hit-call score of the fitted dose curve at least 0.9, where 1 is the maximum; inconclusive = response in the unintended direction; inactive = score below 0.9.

The nature of this experiment: CLD_ACTIN_6hr: CellzDirect (CLD) Gene Expression Assay for Baseline Control (Actin) at 6 hours (AID 2283676).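 Note: active means increased actin mRNA relative to DMSO vehicle.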 How it is done:
CLD_6hr is a cell-based, multiplexed-readout assay that uses hepatocyte, a human liver primary cell, with measurements taken at 6 hours after chemical dosing in a 96-well plate.CLD_ACTIN_6hr is one of 16 assay component(s) measured or calculated from the CLD_6hr assay. It is designed to make measurements of mRNA induction, a form of inducible reporter, as detected with chemiluminescence signals by Quantitative Nuclease Protection Assay (qNPA) technology.Data from the assay component CLD_ACTIN_6hr was analyzed at the endpoint, CLD_ACTIN_6hr, in the positive analysis fitting direction relative to DMSO as the negative control and baseline of activity. Using a type of inducible reporter, gain-of-signal activity can be used to understand changes in the reporter gene as they relate to the gene ACTA1. Furthermore, this assay endpoint can be referred to as a secondary readout, because this assay has produced multiple assay endpoints where this one serves a background control function. To generalize the intended target to other relatable targets, this assay endpoint is annotated to the background measurement intended target family, where subfamily is baseline control.
Human hepatocyte cultures were treated daily for two consecutive days with fresh dosing solutions containing appropriate concentrations of the 320 ToxCast chemicals (chemical identities were blinded to CellzDirect and other ToxCast collaborators), vehicle control (0.2% DMSO), and positive control inducers as summarized in Table 1. Due to the large number of treatment groups and chemicals examined, the ToxCast chemicals were divided into two groups (spanning two independent cultures of hepatocytes from separate donor preparations (Hu778: ToxCast plates 1 and 2; Hu776: ToxCast plates 3 and 4). Each preparation of human hepatocyte cultures was treated with respective vehicle control, medium only control, set of six positive controls/reference chemicals for the five hepatic receptor pathways, and a subset of eight of the ToxCast chemicals (indoxacarb, pyrithiobac-sodium, norflurazon, cyhalofop-butyl, methomyl, thiram, acetochlor, and propiconazole). These replicate data, coupled with internal replicates designed within the blinded ToxCast chemical library, provided additional data to evaluate interindividual differences between hepatocyte preparations and their potential impact on chemical profiles.Cell morphology and integrity were evaluated using phase-contrast microscopy as an indicator of hepatocyte cell health (Tyson & Green, 1987). Cultures for each treatment group (i.e., media, vehicle [0.2% DMSO], positive control inducers [multiple concentrations], and the ToxCast chemicals [multiple concentrations]) were observed and cell morphology was assessed relative to vehicle control cultures at each harvest time point (0, 6, 24, or 48 h). […] Images were evaluated at the conclusion of the study to assess changes in cell integrity and account for the effects of chemical exposure on uncharacteristic changes in concentration-dependent gene expression profiles. The results from these determinations of apparent cytotoxicity were annotated (yes/no) alongside the corresponding qNPA data for reference.At the conclusion of each treatment period, hepatocyte cultures (96-well) were washed with 1 volume of HBSS, lysed by addition of 25 ul ArrayPlate lysis buffer (HTG, Tucson, AZ), and 70 ul/well of Denaturation Oil, denatured by incubation at 95C for 10 min, and frozen at approximately -70C until analysis by nuclease protection assay (qNPA) (Roberts et al., 2007). For qNPA analysis, cell lysates were thawed at 50C for approximately 30 min, qNPA probes were added, and samples were incubated at 95C for 10 min to begin the detection process by denaturing the target RNA, dissociating the duplexes and secondary structure hybridization. At the conclusion of the hybridization period, S1 nuclease reagent was added to each sample to digest all nonprotected nucleotides at 50C for 60-90 min. […]
Turning to `CCCCNC(=O)n1c(NC(=O)OC)nc2ccccc21`, the molecule was classed as inactive.

As to `N#Cc1cc(Br)c(O)c(Br)c1`, the call was inactive.

For the molecule `CCNc1nc(Cl)nc(NCC)n1`, the call was inactive.

`CCCCOC(=O)c1ccccc1C(=O)OCCCC`: the outcome was inactive.

On to `CC1COC(Cn2cncn2)(c2ccc(Oc3ccc(Cl)cc3)cc2Cl)O1` (centres undefined), for which the result was inactive.

On to `COc1nc(C)nc(NC(=O)NS(=O)(=O)c2ccccc2Cl)n1`, for which the outcome was inactive.

Turning to `O=C(Nc1ccccc1)Nc1ccnc(Cl)c1`, the molecule was called inactive.

`CCc1nn(C)c(C(=O)NCc2ccc(C(C)(C)C)cc2)c1Cl`: the outcome was inactive.

As for `C#CCOS(=O)OC1CCCCC1Oc1ccc(C(C)(C)C)cc1` (centres undefined), the molecule was called inactive.

Turning to `CCCC1COC(Cn2cncn2)(c2ccc(Cl)cc2Cl)O1` (centres undefined), the call was inactive.

With `COc1cnc(OC)n2nc(NS(=O)(=O)c3c(OCC(F)F)cccc3C(F)(F)F)nc12`, the call was inactive.

As to `Cc1c(F)c(F)c(COC(=O)C2C(/C=C(\Cl)C(F)(F)F)C2(C)C)c(F)c1F` (centres undefined), the call was inactive.

Consider `CC(C)Oc1cc(-n2nc(C(C)(C)C)oc2=O)c(Cl)cc1Cl`, for which the molecule was called inactive.

For the molecule `OC(c1ccc(Cl)cc1)(c1cncnc1)c1ccccc1Cl` (centres undefined), the molecule was classed as inactive.

Take `COC(=O)c1ccccc1C(=O)OC`: the call was inactive.

With `COc1nc(NC(C)C)nc(NC(C)C)n1`, the molecule was called inactive.

Consider `CC(C)C1(C)N=C(c2nc3ccccc3cc2C(=O)O)NC1=O` (centres undefined), for which the molecule was called inactive.

Regarding `O=C(O)c1nc(Cl)ccc1Cl`, the result was inactive.

On to `CC(C)(C)c1ccc(CSc2cnn(C(C)(C)C)c(=O)c2Cl)cc1`, for which the molecule was classed as inactive.

For `CN(C)C(=S)SSC(=S)N(C)C`, the call was inactive.

`C=CCC1=C(C)C(OC(=O)C2C(C=C(C)C)C2(C)C)CC1=O` (centres undefined): the call was inactive.

In the case of `C=CC1(C)OC(=O)N(c2cc(Cl)cc(Cl)c2)C1=O` (centres undefined), the call was inactive.

Consider `CC(Oc1ccc(Cl)cc1Cl)C(=O)O` (centres undefined), for which the molecule was classed as inactive.

For the molecule `Cc1ccc(-c2c(Cl)nc(C#N)n2S(=O)(=O)N(C)C)cc1`, the molecule was called inactive.

Take `CS/C(C)=N/OC(=O)N(C)SN(C)C(=O)O/N=C(\C)SC`: the molecule was called inactive.

With `CCON=C(CC)C1=C(O)CC(c2c(C)cc(C)cc2C)CC1=O` (centres undefined), the result was inactive.

For `COC(=O)C=C(C)OP(=O)(OC)OC`, the call was inactive.

`COc1nc(C)nc(NC(=O)NS(=O)(=O)c2ccccc2CCC(F)(F)F)n1`: the result was inactive.

With `COP(=S)(OC)Oc1nc(Cl)c(Cl)cc1Cl`, the result was inactive.

As for `Cc1cc(Cl)ccc1OCC(=O)O`, the molecule was called inactive.

In the case of `CO/C=C(/C(=O)OC)c1ccccc1Oc1cc(Oc2ccccc2C#N)ncn1`, the outcome was inactive.

With `CNC(=O)ON=CC(C)(C)SC`, the result was inactive.

As to `COP(N)(=O)SC` (centres undefined), the molecule was classed as inactive.

In the case of `COC(=O)C(C)Oc1ccc(Oc2ccc(Cl)cc2Cl)cc1` (centres undefined), the outcome was inactive.
